For some assays here: Measured potencies and affinities stand elsewhere.

What all share (set-up): scale not given: direction of the effect not stated beside the values
The target in test [1] is Protein translocase subunit SecA (Escherichia coli (strain K12)) (UniProt P10408). The test can be described thus: Assay to Identify E. coli SecA ATPase Inhibitors. Type of test: functional. Particulars: 30 µM.
Test [2] has as its target T1, Ubiquitin-activating enzyme e1, putative (Leishmania donovani (strain BPK282A1)) (UniProt E9BSI1).
T1 sequence (whole entry): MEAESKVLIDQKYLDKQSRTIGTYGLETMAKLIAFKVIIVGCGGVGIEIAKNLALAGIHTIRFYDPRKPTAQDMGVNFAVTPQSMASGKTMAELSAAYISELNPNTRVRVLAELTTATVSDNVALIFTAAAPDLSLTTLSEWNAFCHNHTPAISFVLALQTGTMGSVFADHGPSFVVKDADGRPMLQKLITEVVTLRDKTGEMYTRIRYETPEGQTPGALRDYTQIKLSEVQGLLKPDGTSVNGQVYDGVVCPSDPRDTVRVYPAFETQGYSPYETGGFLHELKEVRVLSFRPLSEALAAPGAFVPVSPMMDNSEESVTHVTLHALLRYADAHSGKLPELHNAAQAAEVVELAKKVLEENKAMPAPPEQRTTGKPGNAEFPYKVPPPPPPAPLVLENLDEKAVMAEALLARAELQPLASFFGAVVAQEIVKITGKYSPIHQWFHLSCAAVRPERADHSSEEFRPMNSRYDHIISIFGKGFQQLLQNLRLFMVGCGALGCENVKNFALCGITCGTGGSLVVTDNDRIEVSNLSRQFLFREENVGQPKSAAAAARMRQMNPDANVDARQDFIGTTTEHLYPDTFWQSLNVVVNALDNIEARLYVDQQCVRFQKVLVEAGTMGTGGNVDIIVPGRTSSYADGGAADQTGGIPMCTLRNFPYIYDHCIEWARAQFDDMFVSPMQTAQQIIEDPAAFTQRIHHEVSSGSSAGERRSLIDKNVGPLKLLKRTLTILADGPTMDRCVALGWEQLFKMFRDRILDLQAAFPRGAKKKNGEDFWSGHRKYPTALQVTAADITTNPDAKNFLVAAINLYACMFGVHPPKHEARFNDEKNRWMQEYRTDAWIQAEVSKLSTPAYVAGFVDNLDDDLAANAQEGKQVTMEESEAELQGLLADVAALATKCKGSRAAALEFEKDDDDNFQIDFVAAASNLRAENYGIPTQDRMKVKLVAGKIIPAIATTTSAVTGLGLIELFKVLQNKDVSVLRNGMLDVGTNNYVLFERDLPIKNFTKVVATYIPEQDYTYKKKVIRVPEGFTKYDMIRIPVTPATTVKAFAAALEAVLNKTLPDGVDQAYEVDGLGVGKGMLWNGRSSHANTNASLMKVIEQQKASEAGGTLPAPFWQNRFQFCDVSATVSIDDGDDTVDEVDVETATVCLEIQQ
The test can be described thus: Leishmania donovani Ubiquitin Activating Enzyme (LdE1). Type of test: functional. To be noted: 30 µM.

Test [3] has as its target AMP-activated protein kinase, AMPK (Homo sapiens) (UniProt P54646+O43741+P54619+Q9UGJ0+Q9Y478+Q13131+Q9UGI9). In words: AMP-dependent Kinase enzyme assay. An in vitro enzyme assay that detects ADP turnover that is directly proportional to AMPK activity. This uses naive AMPK that is activated during the assay with MK-8722. Type of test: functional. To be noted: 30 µM.
Test [4] has as its target Sialic acid-binding Ig-like lectin 9 (Homo sapiens) (UniProt Q9Y336). The test can be described thus: Hs-Siglec9 ALPHAscreen SOP 20170721. To be noted: 10 µM. On the technique in general: In Alpha technology, singlet oxygen from a donor bead excites a nearby acceptor bead.
A further test has as its system Trypanosoma cruzi. In words: Trypanosoma cruzi phosphomannomutase and mannose-1-phosphate guanylyltransferase assay. Type of test: functional. To be noted: 10 µM.
Test [5] deals with T2, Arginase-2, mitochondrial (Homo sapiens) (UniProt P78540).
T2 sequence (whole entry): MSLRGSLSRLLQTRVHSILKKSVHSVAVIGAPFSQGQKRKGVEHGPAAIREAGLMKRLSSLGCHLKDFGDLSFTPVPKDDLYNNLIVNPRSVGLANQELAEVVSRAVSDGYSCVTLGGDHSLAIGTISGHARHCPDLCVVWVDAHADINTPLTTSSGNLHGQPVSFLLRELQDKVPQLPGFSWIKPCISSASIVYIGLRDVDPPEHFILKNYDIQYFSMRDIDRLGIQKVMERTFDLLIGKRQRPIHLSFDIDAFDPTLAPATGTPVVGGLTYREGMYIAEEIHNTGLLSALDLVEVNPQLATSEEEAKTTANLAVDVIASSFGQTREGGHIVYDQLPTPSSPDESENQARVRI
In words: in vitro enzyme assay to detect the production of urea directly proportional to the activity of Arginase II. Also: in the data most compounds retested in dose-response had high values. The format is functional. Particulars: 33.3 µM.

Test [6] deals with T3, Proteasome subunit beta (Trypanosoma cruzi) (UniProt O96673).
T3 sequence (whole entry): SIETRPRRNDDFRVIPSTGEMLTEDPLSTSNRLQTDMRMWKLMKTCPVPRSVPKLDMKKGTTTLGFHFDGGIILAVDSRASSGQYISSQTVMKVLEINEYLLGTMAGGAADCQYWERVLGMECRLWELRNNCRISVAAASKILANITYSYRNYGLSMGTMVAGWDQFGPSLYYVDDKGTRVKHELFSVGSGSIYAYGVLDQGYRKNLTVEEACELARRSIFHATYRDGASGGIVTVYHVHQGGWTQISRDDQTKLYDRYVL
In words: Trypanosoma cruzi proteasome chymotrypsin-like activity (TcProtChymo) assay. Also: in the data most compounds retested in dose-response had high values. To be noted: 9.37 µM. The format is functional.

For the next test, the species on record is Homo sapiens. In words: To identify inhibition of the IFN signalling (Jak-Stat) pathway via expression of an eGFP reporter gene under the control of an IFN-stimulated response element (ISRE) containing MxA promoter. Type of test: functional. To be noted: 30 µM. (In a reporter assay the amount or activity of a reporter protein is the signal.)
The target of test [7] is T4, Tyrosyl-tRNA synthetase, putative (Trypanosoma cruzi (strain CL Brener)) (UniProt Q4DSP6).
T4 sequence (whole entry): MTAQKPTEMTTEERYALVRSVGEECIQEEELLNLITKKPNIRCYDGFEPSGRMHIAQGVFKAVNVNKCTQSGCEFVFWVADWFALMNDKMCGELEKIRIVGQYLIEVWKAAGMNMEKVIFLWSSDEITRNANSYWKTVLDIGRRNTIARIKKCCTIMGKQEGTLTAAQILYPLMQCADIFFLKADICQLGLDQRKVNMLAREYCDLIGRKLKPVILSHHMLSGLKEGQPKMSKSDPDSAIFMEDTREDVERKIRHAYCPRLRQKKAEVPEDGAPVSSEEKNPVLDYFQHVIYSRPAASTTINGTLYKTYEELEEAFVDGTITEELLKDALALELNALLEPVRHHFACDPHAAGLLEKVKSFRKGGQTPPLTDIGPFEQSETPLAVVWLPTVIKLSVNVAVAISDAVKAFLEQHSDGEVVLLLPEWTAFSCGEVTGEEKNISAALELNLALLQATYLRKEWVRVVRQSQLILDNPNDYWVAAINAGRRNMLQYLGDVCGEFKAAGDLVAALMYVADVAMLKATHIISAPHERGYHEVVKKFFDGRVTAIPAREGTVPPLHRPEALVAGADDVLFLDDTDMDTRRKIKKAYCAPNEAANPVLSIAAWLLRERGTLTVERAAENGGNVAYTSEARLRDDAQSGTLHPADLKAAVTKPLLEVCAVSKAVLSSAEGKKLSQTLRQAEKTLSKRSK
The test can be described thus: Trypanosoma cruzi tyrosyl tRNA synthetase (TcYRS) _High Tyrosine SOP. Also: in the data most compounds retested in dose-response had high values. Type of test: functional. Particulars: 30 µM.

In test [8] the target is T4, Tyrosyl-tRNA synthetase, putative (Trypanosoma cruzi (strain CL Brener)). The test can be described thus: Trypanosoma cruzi tyrosyl tRNA synthetase (TcYRS) SOP. The format is functional. Particulars: 30 µM.
Test [9] addresses Chromo domain-containing protein 1 (Saccharomyces cerevisiae (strain ATCC 204508 / S288c) (Baker's yeast)) (UniProt P32657). In words: ScCHD-1 Enzyme Inhibition Assay. Also: in the data most compounds retested in dose-response had high values. Type of test: functional. Particulars: 30 µM.

Chain of Chromo domain-containing protein 1 (Saccharomyces cerevisiae (strain ATCC 204508 / S288c) (Baker's yeast)) (P32657 whole entry, the tested form may be a part): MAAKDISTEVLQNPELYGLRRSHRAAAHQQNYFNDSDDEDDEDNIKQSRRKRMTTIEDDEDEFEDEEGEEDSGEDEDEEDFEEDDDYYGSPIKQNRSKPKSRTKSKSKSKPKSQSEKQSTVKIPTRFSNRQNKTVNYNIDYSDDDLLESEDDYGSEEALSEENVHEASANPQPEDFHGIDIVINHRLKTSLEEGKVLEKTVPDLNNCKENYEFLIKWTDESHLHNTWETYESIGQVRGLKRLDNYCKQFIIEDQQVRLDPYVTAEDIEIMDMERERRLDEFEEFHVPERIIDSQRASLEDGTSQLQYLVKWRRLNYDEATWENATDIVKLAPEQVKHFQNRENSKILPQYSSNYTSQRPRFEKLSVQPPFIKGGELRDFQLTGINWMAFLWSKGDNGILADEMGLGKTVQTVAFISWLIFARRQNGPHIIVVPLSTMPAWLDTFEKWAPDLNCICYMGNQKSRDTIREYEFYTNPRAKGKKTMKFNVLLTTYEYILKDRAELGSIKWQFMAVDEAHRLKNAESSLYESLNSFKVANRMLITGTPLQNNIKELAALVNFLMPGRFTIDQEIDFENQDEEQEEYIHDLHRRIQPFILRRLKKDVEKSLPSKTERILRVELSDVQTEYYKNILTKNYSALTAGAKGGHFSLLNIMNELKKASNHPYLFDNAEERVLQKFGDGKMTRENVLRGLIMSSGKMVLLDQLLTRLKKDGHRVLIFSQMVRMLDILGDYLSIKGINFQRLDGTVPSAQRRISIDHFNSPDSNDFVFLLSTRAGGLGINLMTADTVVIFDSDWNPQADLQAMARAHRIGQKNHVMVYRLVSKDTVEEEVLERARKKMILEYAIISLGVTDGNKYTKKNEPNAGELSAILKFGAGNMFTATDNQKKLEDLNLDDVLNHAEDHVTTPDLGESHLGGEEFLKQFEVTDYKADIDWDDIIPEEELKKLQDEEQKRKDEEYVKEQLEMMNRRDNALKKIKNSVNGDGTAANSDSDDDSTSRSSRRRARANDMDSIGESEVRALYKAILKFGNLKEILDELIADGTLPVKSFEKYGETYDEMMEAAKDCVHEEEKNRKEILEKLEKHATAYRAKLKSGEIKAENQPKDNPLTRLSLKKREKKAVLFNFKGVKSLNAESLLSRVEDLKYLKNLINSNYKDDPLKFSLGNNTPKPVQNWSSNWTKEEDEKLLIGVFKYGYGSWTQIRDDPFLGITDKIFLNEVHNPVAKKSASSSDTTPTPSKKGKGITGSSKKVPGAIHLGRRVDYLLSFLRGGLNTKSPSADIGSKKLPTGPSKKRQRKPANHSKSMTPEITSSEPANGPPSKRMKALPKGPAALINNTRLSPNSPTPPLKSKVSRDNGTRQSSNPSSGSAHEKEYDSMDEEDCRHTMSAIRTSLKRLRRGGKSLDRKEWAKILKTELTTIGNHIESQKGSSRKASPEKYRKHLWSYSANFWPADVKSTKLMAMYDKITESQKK
Chain of Sialic acid-binding Ig-like lectin 9 (Homo sapiens) (Q9Y336 whole entry): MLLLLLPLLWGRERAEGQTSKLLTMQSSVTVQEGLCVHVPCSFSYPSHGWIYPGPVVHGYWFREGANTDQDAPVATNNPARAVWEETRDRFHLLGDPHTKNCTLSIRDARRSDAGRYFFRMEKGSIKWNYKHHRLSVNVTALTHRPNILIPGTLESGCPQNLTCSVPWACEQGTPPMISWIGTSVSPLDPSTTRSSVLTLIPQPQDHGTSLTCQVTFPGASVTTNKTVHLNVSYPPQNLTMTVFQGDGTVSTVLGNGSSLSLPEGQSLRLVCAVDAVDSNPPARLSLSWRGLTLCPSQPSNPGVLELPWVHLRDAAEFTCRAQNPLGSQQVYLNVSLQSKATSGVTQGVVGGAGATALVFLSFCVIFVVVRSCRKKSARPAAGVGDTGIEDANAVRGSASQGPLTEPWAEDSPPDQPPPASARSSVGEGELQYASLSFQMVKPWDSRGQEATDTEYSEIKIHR
Chain of Protein translocase subunit SecA (Escherichia coli (strain K12)) (P10408 whole entry): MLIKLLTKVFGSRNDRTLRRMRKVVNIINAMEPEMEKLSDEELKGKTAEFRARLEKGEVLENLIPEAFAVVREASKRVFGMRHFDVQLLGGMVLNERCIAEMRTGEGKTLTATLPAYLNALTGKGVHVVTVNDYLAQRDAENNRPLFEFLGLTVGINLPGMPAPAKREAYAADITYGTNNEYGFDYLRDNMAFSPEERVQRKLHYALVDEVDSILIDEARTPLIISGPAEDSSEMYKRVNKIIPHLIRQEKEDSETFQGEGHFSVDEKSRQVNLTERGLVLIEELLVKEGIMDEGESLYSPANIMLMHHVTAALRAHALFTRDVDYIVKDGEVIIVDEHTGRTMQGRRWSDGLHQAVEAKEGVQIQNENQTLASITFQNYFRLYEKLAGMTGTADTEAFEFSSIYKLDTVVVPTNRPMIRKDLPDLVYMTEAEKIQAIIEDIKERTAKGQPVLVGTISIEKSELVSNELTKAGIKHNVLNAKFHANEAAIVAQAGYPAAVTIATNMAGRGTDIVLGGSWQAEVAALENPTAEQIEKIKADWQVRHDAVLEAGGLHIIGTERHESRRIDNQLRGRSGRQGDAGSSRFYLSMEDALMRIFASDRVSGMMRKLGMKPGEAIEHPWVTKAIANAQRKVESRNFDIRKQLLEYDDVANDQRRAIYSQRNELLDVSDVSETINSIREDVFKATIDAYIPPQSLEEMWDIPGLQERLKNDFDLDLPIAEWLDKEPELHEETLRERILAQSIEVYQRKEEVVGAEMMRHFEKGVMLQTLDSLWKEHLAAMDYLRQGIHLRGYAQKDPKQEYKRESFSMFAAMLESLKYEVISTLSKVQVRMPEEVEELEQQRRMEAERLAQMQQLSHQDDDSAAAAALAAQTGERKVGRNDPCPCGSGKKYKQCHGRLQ

For `O=C(N1CCOCC1)[C@@]12CCO[C@@H]1CCN(CCN1CCCCC1)C2`, the Percent Effect in [1] is -0.594%; in test [2], 14.7%; in test [3] it was -0.279%; in [4] it was -2.46%; with Trypanosoma cruzi, 1.18%; in test [5] it was -4.05%. The Percent Effect is 20.9% in test [6]; -2.62% in the test listed under Homo sapiens; -6.35% in [7]; 15.4% in test [8]; -11.6% in test [9].

As for `COc1cc(CNC(=O)NCCCF)cc(Br)c1OC`, the Percent Effect in test [1] is -5.95%; in test [2], -2.67%; in test [3] it was 3.23%; in [4] it was -1.26%; with Trypanosoma cruzi, -2.24%; in test [5], 0%. Besides, the Percent Effect was -0.174% in test [6]; 25.5% in the test filed under Homo sapiens; 1.64% in test [7]; 1.24% in test [8]; 1.39% in [9].

As to `Cc1nc(C2CCCN2CC(=O)N(Cc2ccsc2)C2CC2)no1` (stereo not given), the Percent Effect in [1] was -3.4%; in [2] it was -8.11%; in test [3], -3.86%; in [4], 2.75%; with Trypanosoma cruzi it was 5.48%; in [5], -4.99%. Also, the Percent Effect is 10.6% in test [6]; 25.6% in the test listed under Homo sapiens; 14.8% in [7]; 18.3% in test [8]; -5.35% in [9].

As for `CC(C(=O)Nc1ccc(N2CCCC2)nc1)n1cncn1` (stereo not given), the Percent Effect in test [1] is -5.02%; in test [2], 10.8%; in [3] it was -32.5%; in [4], 18.1%; with Trypanosoma cruzi, 4.62%; in [5], -9.62%. Besides, the Percent Effect in [6] is 14.2%; in the test listed under Homo sapiens it was 19.2%; in test [7] it was 7.39%; in test [8] it was 18.5%; in test [9], -10.4%.

Regarding `Cn1cc(S(=O)(=O)N2CCCC2CC(=O)c2cccs2)cn1` (stereo not given), the Percent Effect in [1] is 2.62%; in test [2] it was 0%; in [3], 0.659%; in test [4] it was -5.21%; in the test with Trypanosoma cruzi, -5.79%; in test [5], 1.43%. For the same molecule, the Percent Effect is 14.8% in [6]; 11.2% in the test filed under Homo sapiens; 2.65% in test [7]; 4.88% in test [8]; -3.57% in test [9].

`Cc1ccsc1C(=O)N1CC(C(=O)N2CCOCC2)C2(CCOCC2)C1` (stereo not given): the Percent Effect in [1] is -7%; in [2] it was 2.6%; in [3], 117%; in test [4], -9.65%; with Trypanosoma cruzi, -8.38%; in test [5], 0.645%. In addition, the Percent Effect is 13.1% in test [6]; 0.0644% in the test listed under Homo sapiens; -4.23% in [7]; -8.97% in test [8]; -5.38% in test [9].

Take `O=C(Cn1ccc2c(Cl)cccc21)N[C@@H](C(=O)O)c1ccccc1`: the Percent Effect in [1] was -1.64%; in test [2], 4%; in test [3], 6.31%; in test [4], 0.703%; in the test with Trypanosoma cruzi, -4.71%; in [5], -7.57%. Also, the Percent Effect in [6] is 19.8%; in the test listed under Homo sapiens, -11.3%; in test [7], -7.41%; in [8], -2.56%; in test [9] it was -4.5%.

With `CN1CCN(C(=O)[C@@H]2CCO[C@@H]3CCN(c4ncccn4)C[C@@H]32)CC1`, the Percent Effect was -0.254% in test [1]; 13.3% in [2]; 0.0211% in test [3]; 0.601% in test [4]; 2.7% in the test with Trypanosoma cruzi; -48.9% in [5]. Also, the Percent Effect in [6] is 8.21%; in the test listed under Homo sapiens it was -18.8%; in test [7], 7.29%; in test [8], 17.5%; in [9] it was -7.16%.

Regarding `Cn1ccnc1CN1CCN(c2ccc(C#N)cn2)CC1`, the Percent Effect in test [1] is -0.525%; in [2] it was -67.6%; in test [3], 39.5%; in [4], 9.32%; in the test on Trypanosoma cruzi, 0.464%; in [5], 1.29%. Moreover, the Percent Effect in [6] is 6.64%; in the test filed under Homo sapiens it was 7.75%; in test [7], 6.93%; in test [8], 15.8%; in [9] it was -4.02%.

As for `COc1ccc(CN(C)C(=O)CCc2c(C)nc(C)[nH]c2=O)cc1OC`, the Percent Effect in test [1] is -2.11%; in [2], 6.94%; in test [3] it was -3.92%; in test [4], 5.86%; in the test on Trypanosoma cruzi it was 5.15%; in [5], 0%. For the same molecule, the Percent Effect was 20.2% in test [6]; -1.63% in the test filed under Homo sapiens; 7.37% in test [7]; 12.8% in test [8]; -3.31% in test [9].

The values above are taken from ChEMBL document CHEMBL3988442, “University of Dundee, Small-Polar-MMV Screening Library” (2021).
